High-throughput results (PubChem BioAssay)
EP2 modulator: EP2 receptor (human) modulation. P43116. induction, % at 25 µM. 0.83% of 260,000 active. EP2-expressing cells, cAMP HTRF FRET, PGE2 co-stimulation;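 active = compounds whose cAMP rise, as percent of the full-agonist control response, exceeds 60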;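 also: rat C6 glioma line stably carrying human EP2 under a CMV promoter; the protocol text gives 20 µM as final concentration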
Target sequence (P43116 whole entry, looked up): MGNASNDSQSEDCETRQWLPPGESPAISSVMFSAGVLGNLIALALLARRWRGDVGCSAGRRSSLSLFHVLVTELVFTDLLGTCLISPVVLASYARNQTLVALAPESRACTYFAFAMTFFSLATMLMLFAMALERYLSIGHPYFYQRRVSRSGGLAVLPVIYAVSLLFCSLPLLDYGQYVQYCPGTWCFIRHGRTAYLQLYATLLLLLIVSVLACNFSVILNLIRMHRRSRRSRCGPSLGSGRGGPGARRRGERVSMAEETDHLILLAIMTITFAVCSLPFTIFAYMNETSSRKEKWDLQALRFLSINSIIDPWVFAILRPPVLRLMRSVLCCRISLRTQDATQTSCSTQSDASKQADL
KCC2 mod: modulates chloride dependent transport by human KCC2. AID 1456. 2.2% of 190,000 active. Q9H2X9. KCC2 cells, thallium flux FluoZin-2 fluorescence. B-score of Tl+ flux slope (higher = more flux/activation; lower = inhibition) at 10 µM;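 active = thallium flux slope and its plate-corrected score both differing from the plate sample mean at a set confidence after two filtering rounds, in either direction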;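 also: slope of fluorescence scaled to starting intensity during 10 to 20 s after thallium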
S1P3 antag: S1P3 (human) receptor antagonism; CHO S1P3 NFAT-BLA reporter, FRET fluorescence, antagonist mode; 0.27% of 170,000 active; AID 485; Q99500; inhibition, % at 4.98 µM;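 active = inhibition above the plate cutoff, the mean inhibition of test wells on that plate plus 3 SD, cut at about 28% in these data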;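 also: cells challenged with S1P at its EC80 of 0.8 µM; blue over green emission ratio from cleaved BLA substrate after 4 h stimulation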
Target sequence (Q99500 whole entry, looked up): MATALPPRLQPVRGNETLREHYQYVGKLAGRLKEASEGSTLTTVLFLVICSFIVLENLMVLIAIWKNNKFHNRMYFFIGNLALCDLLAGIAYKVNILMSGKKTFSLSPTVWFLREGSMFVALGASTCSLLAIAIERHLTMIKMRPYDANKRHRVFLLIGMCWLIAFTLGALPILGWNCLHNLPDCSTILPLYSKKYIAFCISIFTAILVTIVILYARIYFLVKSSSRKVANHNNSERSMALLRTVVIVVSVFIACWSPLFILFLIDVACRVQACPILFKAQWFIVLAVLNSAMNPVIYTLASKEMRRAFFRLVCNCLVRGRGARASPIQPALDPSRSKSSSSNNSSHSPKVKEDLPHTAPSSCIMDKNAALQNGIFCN
EP2 antag: inhibitors of human EP2 prostaglandin E2 receptor. P43116. C6 glioma cells expressing human EP2, cAMP TR-FRET; cells stimulated with saturating PGE2. inhibition, % at 25 µM. 0.52% of 260,000 active. AID 1422;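 active = percent inhibition above 40 after rounding to a whole number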;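 also: rat C6 glioma host cells with rolipram phosphodiesterase inhibitor present; the protocol text gives 20 µM as final concentration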
Of the large screens only hits and unclear results are named; the others gave an inactive call; ! = repeats disagree. Most compounds without a hit are left out; they make up all but 3.1% or so of the library.

Cc1ccc(S(=O)(=O)N2CCC(C(=O)O)(c3ccccc3)CC2)cc1	EP2 antag 43 (no result: KCC2 mod, S1P3 antag)
CC(Oc1ccc(Cl)cc1Cl)C(=O)NCCCN1CCOCC1 (configuration not stated)	S1P3 antag 99 (no result: KCC2 mod)
Nc1nc2c(Cl)c(Cl)ccc2s1	EP2 antag 61 (no result: KCC2 mod, S1P3 antag)
Cc1nnc(NC(=O)CSc2nc3c(c(=O)n(C)c(=O)n3C)n2Cc2ccc(F)cc2)s1	none (no result: KCC2 mod, S1P3 antag)
Cc1cc(-c2ccc(Cl)cc2)c(C#N)c(N)n1	EP2 antag 51 (no result: S1P3 antag)
COc1cccc(CN2CCN(Cc3cnc(N(C)C)nc3)[C@@H](C)C2)c1	none (no result: KCC2 mod, S1P3 antag, EP2 antag)
COc1ccc(CN(Cc2cccc(C)n2)CC2CCCO2)c(OC)c1 (configuration not stated)	none (no result: KCC2 mod, S1P3 antag)
CCC(=O)Nc1ccc(NC(=O)c2ccc([N+](=O)[O-])o2)cc1	EP2 antag 68 (no result: KCC2 mod, S1P3 antag)
O=C(C1CCN(S(=O)(=O)c2cc(Cl)ccc2Cl)CC1)N1CCCCC1	none (no result: KCC2 mod, S1P3 antag)
COc1ccc2cc(CN(CCCO)C(=O)Nc3ccccc3Cl)c(=O)[nH]c2c1	none (no result: KCC2 mod, S1P3 antag)
Cc1ccc(C(=O)n2c3ccccc3c3ccccc32)cc1	EP2 modulator 64 (no result: KCC2 mod, S1P3 antag)
Cc1ccc(-n2c(=S)[nH]c3sc4c(c3c2=O)CCc2ccccc2-4)cc1	KCC2 mod 9.12
CC(C)c1cc(C(=O)NCCc2nc(-c3ccncc3)n[nH]2)n[nH]1	none (no result: KCC2 mod, S1P3 antag)
CCn1c(SCC(=O)NC(=O)NCc2ccco2)nc2sc(C)c(C)c2c1=O	KCC2 mod 16 (no result: S1P3 antag, EP2 antag)
Brc1cc2c(cc1/C=N/Nc1nc3ccccc3s1)OCO2	EP2 antag 41 (no result: S1P3 antag)
CC1CCN(CC(=O)Nc2ccccc2-c2ccccc2)CC1	EP2 modulator 64.5! (no result: S1P3 antag)
CN(CC(=O)NCCC1=CCCCC1)S(=O)(=O)c1ccc2c(c1)c(=O)n(C)c(=O)n2C	S1P3 antag 73.5
CCCCCCSC1=C(C#N)C(=O)NC2(CCCCC2)S1	none (no result: S1P3 antag)
CCOc1ccc(/C=C/C(=O)c2cc(Br)ccc(=O)c2O)cc1	KCC2 mod 31
CC1=NN(c2nc(-c3ccc(C)cc3)cs2)C(=O)C1N=Nc1ccccc1O (configuration not stated)	none
c1csc(CCNc2ncnc3sc4c(c23)CCC4)c1	KCC2 mod -4.5, S1P3 antag 94
c1ccc2c(c1)oc1c(NCc3ccc4c(c3)OCO4)ncnc12	KCC2 mod -5.1
Oc1ccc(Nc2nc(NCC3CCCO3)c3ccccc3n2)cc1 (configuration not stated)	none
O=C(Cc1ccc(F)cc1)N1CCC(n2nc(-c3cccs3)ccc2=O)CC1	none (no result: KCC2 mod, S1P3 antag, EP2 antag)
CCCn1c(SCC(=O)Nc2ccccc2N2CCCCC2)nc2c1c(=O)n(C)c(=O)n2C	EP2 modulator 78!
CCn1ncc(Br)c1C(=O)Nc1ccccc1OC	EP2 modulator 63
CCC(=O)N(Cc1ccc(Cl)cc1)Cc1cc2c(C)cc(C)cc2[nH]c1=O	none (no result: KCC2 mod, S1P3 antag)
Cc1cc(C)c2c(=O)n(CC(=O)Nc3cccc(Cl)c3C)sc2n1	EP2 antag 44
COc1ccc(Cl)cc1-c1n[nH]c(=S)n1C1CCCCC1	none (no result: S1P3 antag)
CCOC(=O)C(Cc1cc(C(C)=O)ccc1OCC)C(=O)OCC	none
CC(C)(C)c1c2c(c(C(C)(C)C)c3c1OCN(Cc1ccccc1)C3)OCN(Cc1ccccc1)C2	EP2 antag 80 (no result: KCC2 mod, S1P3 antag)
Nc1nc(N)nc(-c2ccccc2-c2nc(N)nc(N)n2)n1	none
COc1cccc2cc(-c3ccccc3)c(=O)oc12	none
O=C(O)c1ccc(CSc2ncccc2-c2nc3ccccc3[nH]2)cc1	none (no result: KCC2 mod, S1P3 antag)
COc1cccc(/C(O)=C2/C(=O)C(=O)N(Cc3ccco3)C2c2ccc(OC)c(OC)c2)c1 (configuration not stated)	none (no result: KCC2 mod, S1P3 antag)
Cc1cc(-c2cncnc2C2CCCN(C(=O)CCc3ccc(C)o3)C2)on1 (configuration not stated)	none (no result: KCC2 mod, S1P3 antag, EP2 antag)
O=C(NC(=S)N1CCN(c2nc(-c3ccccc3)cs2)CC1)c1cncc(Br)c1	KCC2 mod 70
O=S(=O)(NC1CCN(Cc2ccccc2)CC1)c1ccc2ccccc2c1	none
Cc1ccc2[nH]c(=O)c(CN(CCO)C(=S)NC3CCCCC3)cc2c1	none (no result: KCC2 mod, S1P3 antag)
COc1ccc2cc(CN(C3CCCC3)S(=O)(=O)c3ccccc3)c(=O)[nH]c2c1	none (no result: KCC2 mod, S1P3 antag)
Cc1cc(-c2cncnc2C2CCCN(C(=O)Cc3ccc4c(c3)OCO4)C2)on1 (configuration not stated)	none (no result: KCC2 mod, S1P3 antag, EP2 antag)
O=C(NC(=S)Nc1cccc(Cl)c1N1CCCC1)c1ccc(-c2cccc([N+](=O)[O-])c2)o1	KCC2 mod 3 (no result: S1P3 antag)
Cn1cc([N+](=O)[O-])c(C(=O)Nc2nc(-c3ccc(Cl)cc3)cs2)n1	EP2 antag 75 (no result: KCC2 mod, S1P3 antag)
COc1cc(NS(=O)(=O)c2ccc(NC(=S)NC(=O)c3sc4ccccc4c3Cl)cc2)ncn1	EP2 antag 52
O=C(NC(=S)NCC1COc2ccccc2O1)c1ccccc1 (configuration not stated)	KCC2 mod 4.3 (no result: S1P3 antag)
N/C(Cc1ccc(Cl)c(Cl)c1)=N\OC(=O)c1cccs1	none (no result: S1P3 antag)
O=C(NCCc1ccccc1)[C@@H]1C=CCN1C(=O)c1ccco1	none (no result: KCC2 mod, S1P3 antag)
Cc1cccc(S(=O)(=O)c2c(N)n(Cc3ccco3)c3nc4ccccc4nc23)c1	KCC2 mod -5.5
O=C(c1ccc2c(c1)OCCO2)N1CCN(c2ncnc3sc4c(c23)CCCC4)CC1	none (no result: KCC2 mod, S1P3 antag)
CCCN1C(=O)/C(=C/c2ccc(C)s2)NC1=S	KCC2 mod 40 (no result: S1P3 antag)
COC(=O)c1c(NC(=O)c2nc3nc(C)cc(C(F)F)n3n2)sc2c1CCC2	none (no result: KCC2 mod, S1P3 antag)
COC(=O)CSc1ccc(-c2nc3ccc(C)cc3[nH]2)cn1	EP2 antag 59 (no result: S1P3 antag)
COc1ccccc1CCCNC(=O)c1c(-c2ccncc2)noc1C	none (no result: KCC2 mod, S1P3 antag)
CC(=O)c1c(C)[nH]c(C(=O)Nc2nc(-c3ccc(-c4ccccc4)cc3)cs2)c1C	none
O=C(Cn1sc2ccccc2c1=O)NC12CC3CC(CC(C3)C1)C2	EP2 antag 132 (no result: S1P3 antag)
N#Cc1c(-c2ccncc2)c2c([nH]c1=S)CCCC2	none (no result: S1P3 antag)
NC(=S)Nc1cccc(-c2n[nH]c(=S)o2)c1	none
C[C@@]12C[C@H](O)[C@@H]3[C@H](CCC4=CC(=O)CC[C@]43C)[C@H]1CC[C@H]2c1csc(-c2ccccc2)n1	EP2 antag 40 (no result: KCC2 mod, S1P3 antag)
C[C@@H]1CC[C@H]2[C@H](C)[C@@H]3[C@@H](C[C@H]4[C@H]5CC=C6C[C@@H](O)CC[C@]6(C)[C@@H]5C[C@@H](O)[C@]34C)N2C1	EP2 antag 62 (no result: KCC2 mod, S1P3 antag)
COCC(=O)N(Cc1cc2cc(C)ccc2[nH]c1=O)c1cccc(C)c1	none (no result: KCC2 mod, S1P3 antag)
Cc1ccc(C(C)C(=O)N2CCC(n3nc(-c4ccco4)ccc3=O)CC2)cc1 (configuration not stated)	none (no result: KCC2 mod, S1P3 antag, EP2 antag)
Cc1ccccc1OC1C(=O)N(C2CCCC2)C1c1ccc2c(c1)OCO2 (configuration not stated)	EP2 modulator 61 (no result: KCC2 mod, S1P3 antag)
COc1ccc(OCC(=O)NC(=S)Nc2ccc(S(=O)(=O)Nc3cc(OC)nc(OC)n3)cc2)cc1	EP2 antag 64
